Reference: PubChem BioAssay (EPA / NIEHS)
The source made the active and inactive calls. Rule for the calls: active = hit-call score of the fitted dose curve at least 0.9, where 1 is the maximum; inactive = score below 0.9.

What was measured:
[1] = ATG_CRE_CIS: Attagene CIS-FACTORIAL HepG2 Assay for human cAMP Responsive Element (CRE) binding protein 3 (AID 2282926); conditions: HepG2 CRE cis-reporter, Attagene multiplexed mRNA; actives raise or lower the signal
How it was run: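 Human liver HepG2, transient MRTU transfection, 24 h compound exposure. Total RNA → oligo(dT) RT → PCR → 6-FAM primer extension → HpaI cut → CE. Activity called both directions vs DMSO.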

[2] = target: CCAAT/enhancer-binding protein beta (Homo sapiens) (UniProt P17676); assay: ATG_C_EBP_CIS: Attagene CIS-FACTORIAL HepG2 Assay for human CCAAT/Enhancer Binding Protein (C/EBP) beta (AID 2282927); conditions: HepG2 Attagene cis-factorial transcription factor reporter; actives raise or lower the signal
CCAAT/enhancer-binding protein beta (Homo sapiens), sequence (P17676 whole entry, looked up, the tested form may be a part): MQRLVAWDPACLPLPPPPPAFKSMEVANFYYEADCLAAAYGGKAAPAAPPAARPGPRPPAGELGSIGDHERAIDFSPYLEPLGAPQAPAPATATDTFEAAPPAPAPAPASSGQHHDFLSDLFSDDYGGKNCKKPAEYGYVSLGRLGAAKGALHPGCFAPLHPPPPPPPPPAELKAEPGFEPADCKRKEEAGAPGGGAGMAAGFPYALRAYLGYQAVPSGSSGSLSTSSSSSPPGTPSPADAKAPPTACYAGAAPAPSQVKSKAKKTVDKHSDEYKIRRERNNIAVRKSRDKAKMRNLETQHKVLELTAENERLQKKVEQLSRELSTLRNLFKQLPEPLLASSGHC
How it was run: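 Chemical-treated HepG2 cells (24 h) bearing cis-regulated reporter constructs were processed for total RNA, then reverse transcription, PCR amplification, fluorescent primer extension and fragment analysis; gain- and loss-of-signal were fitted against DMSO.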

[3] = ATG_CMV_CIS: Attagene CIS-FACTORIAL HepG2 Assay for human CMV (Internal Marker) (AID 2282928); conditions: HepG2 CMV promoter reporter, transcription factor profiling; actives raise or lower the signal;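 note: endpoint acts as a background internal control marker rather than a target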
How it was run: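 CMV internal-marker background readout in transiently transfected HepG2 cells bearing cis-regulated reporter units. Reporter mRNA is measured 24 h after dosing by RT-PCR and capillary electrophoresis, with bidirectional fitting against DMSO.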

[4] = ATG_DR4_LXR_CIS: Attagene CIS-FACTORIAL HepG2 Assay for human Liver X Receptor (LXR), DR4 submotif (AID 2282929); conditions: HepG2 Attagene DR4 cis-reporter, mRNA transcription; actives raise or lower the signal
How it was run: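 Total RNA from 24 h-treated, MRTU-transfected HepG2 cells underwent reverse transcription, PCR, fluorescent primer extension and restriction digestion before capillary electrophoresis. Both increases and decreases in reporter signal were fitted against DMSO.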

[5] = target: Aryl hydrocarbon receptor (Homo sapiens) (UniProt P35869); assay: ATG_Ahr_CIS: Attagene CIS-FACTORIAL HepG2 Assay for human Aryl Hydrocarbon Receptor (Ahr) (AID 2282930); conditions: HepG2 AhR cis-factorial reporter transcription; actives raise or lower the signal
Aryl hydrocarbon receptor (Homo sapiens), sequence (P35869 whole entry, looked up): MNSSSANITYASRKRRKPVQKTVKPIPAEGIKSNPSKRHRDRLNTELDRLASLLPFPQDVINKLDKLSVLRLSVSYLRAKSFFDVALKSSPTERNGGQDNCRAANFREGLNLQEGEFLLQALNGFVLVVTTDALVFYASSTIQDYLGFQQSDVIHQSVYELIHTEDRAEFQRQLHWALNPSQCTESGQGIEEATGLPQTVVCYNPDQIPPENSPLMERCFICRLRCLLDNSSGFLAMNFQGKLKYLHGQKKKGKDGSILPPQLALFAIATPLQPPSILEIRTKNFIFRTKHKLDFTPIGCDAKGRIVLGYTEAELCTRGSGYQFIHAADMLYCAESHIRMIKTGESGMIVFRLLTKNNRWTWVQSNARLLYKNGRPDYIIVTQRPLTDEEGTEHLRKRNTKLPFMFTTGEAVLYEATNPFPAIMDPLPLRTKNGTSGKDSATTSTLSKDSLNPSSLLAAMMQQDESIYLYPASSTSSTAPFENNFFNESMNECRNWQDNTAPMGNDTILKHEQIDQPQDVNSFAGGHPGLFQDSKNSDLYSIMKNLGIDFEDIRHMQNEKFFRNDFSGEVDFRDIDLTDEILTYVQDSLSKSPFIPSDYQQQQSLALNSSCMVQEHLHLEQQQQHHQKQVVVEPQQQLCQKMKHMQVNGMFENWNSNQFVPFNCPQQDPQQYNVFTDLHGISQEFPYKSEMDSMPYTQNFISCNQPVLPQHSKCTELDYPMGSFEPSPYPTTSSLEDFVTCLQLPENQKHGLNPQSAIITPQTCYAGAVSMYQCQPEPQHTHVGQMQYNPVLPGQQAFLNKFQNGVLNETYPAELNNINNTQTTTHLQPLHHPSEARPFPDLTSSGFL
How it was run: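 Following 24 h of chemical dosing, transfected HepG2 liver cells with cis-driven reporter units were lysed for RNA; reporter mRNA was quantified via RT-PCR and capillary electrophoresis, and responses fitted bidirectionally from DMSO.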

[6] = ATG_AP_1_CIS: Attagene CIS-FACTORIAL HepG2 Assay for human Activator Protein 1 (AP-1) (AID 2282931); conditions: HepG2 Attagene cis-factorial AP-1 reporter mRNA; actives raise or lower the signal
How it was run: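 HepG2, transient cis-reporter transfection; 24 h; readout RT-PCR/CE fluorescence; DMSO baseline, gain and loss fitted.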

[7] = ATG_AP_2_CIS: Attagene CIS-FACTORIAL HepG2 Assay for human Activator Protein 2 (AP-2) (AID 2282932); conditions: HepG2 AP-2 cis-reporter, Attagene transcription factor profiling; actives raise or lower the signal
How it was run: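 HepG2 cells were transiently transfected with multiple cis-promoter reporter transcription units and dosed for 24 h. Reporter mRNA was measured by RT-PCR with capillary electrophoresis fluorescence; bidirectional fits relative to DMSO baseline.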

[8] = ATG_BRE_CIS: Attagene CIS-FACTORIAL HepG2 Assay for human Bone Morphogenetic Protein (BMP) Response Element (BRE) (AID 2282933); conditions: HepG2 BMP response element reporter, Attagene transcription factor profiling; actives raise or lower the signal
How it was run: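 Multiplexed cis-reporter assay, HepG2, 24 h exposure. mRNA from reporter units quantified via RT-PCR/CE; DMSO baseline; bidirectional curve fit.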

[9] = target: Transcription factor E2F1 (Homo sapiens) (UniProt Q01094); assay: ATG_E2F_CIS: Attagene CIS-FACTORIAL HepG2 Assay for human E2F Transcription Factor 1 (AID 2282935); conditions: HepG2 Attagene cis-reporter, E2F reporter RNA transcripts; actives raise or lower the signal
Transcription factor E2F1 (Homo sapiens), sequence (Q01094 whole entry, looked up): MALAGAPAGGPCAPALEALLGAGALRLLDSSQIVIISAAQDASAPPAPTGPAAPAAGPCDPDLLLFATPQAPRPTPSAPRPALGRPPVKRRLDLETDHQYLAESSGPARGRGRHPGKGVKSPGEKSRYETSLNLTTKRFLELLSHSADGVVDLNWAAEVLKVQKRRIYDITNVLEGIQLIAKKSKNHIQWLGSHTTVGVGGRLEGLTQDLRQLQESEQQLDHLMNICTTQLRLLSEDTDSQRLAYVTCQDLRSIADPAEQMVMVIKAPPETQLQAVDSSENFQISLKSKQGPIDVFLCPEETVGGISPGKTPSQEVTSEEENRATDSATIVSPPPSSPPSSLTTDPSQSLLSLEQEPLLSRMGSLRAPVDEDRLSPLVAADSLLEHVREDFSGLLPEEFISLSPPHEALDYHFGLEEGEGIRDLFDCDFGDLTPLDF
How it was run: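 HepG2 cells transiently transfected with multiplexed cis-element reporter units, dosed for 24 h. Reporter mRNA measured by RT-PCR, 6-FAM primer-extension labeling, HpaI digestion and capillary electrophoresis; bidirectional fit versus DMSO baseline.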

[10] = ATG_E_Box_CIS: Attagene CIS-FACTORIAL HepG2 Assay for human Enhancer Box (E-box) (AID 2282936); conditions: HepG2 E-box cis-reporter transcription, actives raise or lower the signal
How it was run: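 HepG2 cells transiently transfected with multiplexed cis-element reporter units sensing endogenous transcription factor activity; 24 h compound exposure. Reporter mRNA measured by RT-PCR, 6-FAM primer extension, HpaI digestion and capillary electrophoresis; bidirectional fit versus DMSO.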

[11] = ATG_M_61_CIS: Attagene CIS-FACTORIAL HepG2 Assay for M61 Transcription Factor (Internal Marker) (AID 2282937); conditions: HepG2 Attagene CIS-FACTORIAL M61 internal marker reporter; actives raise or lower the signal
How it was run: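 Transfect HepG2 with MRTUs; dose 24 h; isolate RNA; reverse-transcribe with DNase I treatment; PCR-amplify, FAM-label and cut with HpaI for 2 h at 37 C; resolve by CE. Bidirectional fitting against DMSO.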

[12] = target: Retinoic acid receptor alpha (Homo sapiens) (UniProt P10276); assay: ATG_DR5_RAR_CIS: Attagene CIS-FACTORIAL HepG2 Assay for human Retinoic Acid Receptor Alpha (RARE), DR5 submotif (AID 2282934); conditions: HepG2 Attagene cis-factorial RARE DR5 reporter, mRNA; actives raise or lower the signal
Retinoic acid receptor alpha (Homo sapiens), sequence (P10276 whole entry, looked up): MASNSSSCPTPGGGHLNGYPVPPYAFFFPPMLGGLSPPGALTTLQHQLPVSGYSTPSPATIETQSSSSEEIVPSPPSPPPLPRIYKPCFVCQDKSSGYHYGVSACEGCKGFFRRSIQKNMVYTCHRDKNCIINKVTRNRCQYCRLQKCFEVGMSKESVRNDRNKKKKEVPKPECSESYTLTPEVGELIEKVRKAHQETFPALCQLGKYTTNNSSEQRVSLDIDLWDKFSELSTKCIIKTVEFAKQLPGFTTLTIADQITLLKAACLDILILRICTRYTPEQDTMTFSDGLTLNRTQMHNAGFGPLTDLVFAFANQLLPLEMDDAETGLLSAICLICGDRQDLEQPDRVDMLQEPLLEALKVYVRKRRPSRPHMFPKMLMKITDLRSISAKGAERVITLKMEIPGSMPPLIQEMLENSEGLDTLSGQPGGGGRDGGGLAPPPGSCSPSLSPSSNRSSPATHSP
How it was run: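 Transfected HepG2 reporter cells are exposed to chemicals for 24 h. Then RNA is extracted and the DR5 element reporter transcript is measured by RT-PCR and capillary electrophoresis, with bidirectional curve fitting relative to DMSO.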

Structure (SMILES)	outcome [1]	outcome [2]	outcome [3]	outcome [4]	outcome [5]	outcome [6]	outcome [7]	outcome [8]	outcome [9]	outcome [10]	outcome [11]	AC50 [3]	AC50 [4]	AC50 [5]	AC50 [6]	AC50 [8]	outcome [12]	AC50 [9]	AC50 [1]	AC50 [2]
Cc1cc(Cl)ccc1O[C@H](C)C(=O)O	inactive	inactive	inactive	inactive	inactive	inactive	inactive	inactive	inactive	inactive	inactive	–	–	–	–	–	–	–	–	–
O=C(OC1CCCCC1)c1ccccc1C(=O)OC1CCCCC1	inactive	inactive	–	–	–	–	inactive	–	–	inactive	inactive	74.7 µM (active)	13.7 µM (active)	17.4 µM (active)	38.1 µM (active)	67.5 µM (active)	inactive	187 µM (active)	–	–
CCOP(=O)(CN(CCO)CCO)OCC	inactive	inactive	inactive	inactive	inactive	inactive	inactive	inactive	inactive	inactive	inactive	–	–	–	–	–	inactive	–	–	–
Cc1ccccc1C(=O)Nc1cccc(OC(C)C)c1	inactive	inactive	–	–	inactive	inactive	inactive	inactive	inactive	inactive	inactive	61.9 µM (active)	158 µM (active)	–	–	–	–	–	–	–
c1cc[c]([Hg][c]2ccccc2)cc1	–	–	inactive	inactive	inactive	inactive	inactive	inactive	inactive	inactive	inactive	–	–	–	–	–	–	–	22.6 µM (active)	21.3 µM (active)
C1CCC(NC2CCCCC2)CC1	inactive	inactive	inactive	inactive	inactive	inactive	inactive	inactive	inactive	inactive	inactive	–	–	–	–	–	inactive	–	–	–
CCOP(=S)(OCC)SCCS(=O)(=O)CC	inactive	inactive	inactive	inactive	inactive	inactive	inactive	inactive	inactive	inactive	inactive	–	–	–	–	–	inactive	–	–	–
OCc1ccco1	inactive	inactive	inactive	inactive	inactive	inactive	inactive	inactive	inactive	inactive	inactive	–	–	–	–	–	–	–	–	–
COc1ccc(OC)c(C=O)c1	inactive	inactive	inactive	inactive	inactive	inactive	inactive	inactive	inactive	inactive	inactive	–	–	–	–	–	inactive	–	–	–
COP(=S)(OC)Oc1c(Cl)cc(C)cc1Cl	inactive	inactive	inactive	inactive	inactive	inactive	inactive	inactive	inactive	inactive	inactive	–	–	–	–	–	inactive	–	–	–
